Laboratory results published in PubChem BioAssay.
Activity calls are given as the source filed them.

assay: budding yeast growth changes without added modifier – OD600, strain BY4716, 24 h, basal condition, primary screen (AID 1173); settings: S. cerevisiae BY4716 growth, OD600, 24 h; higher = more signal, called active from +8 up or from −8 down

z-score, inactive:
COC(=O)[C@@]1(Cc2ccc(OC)cc2)[C@H]2c3cc(C(=O)N4CCCC4)n(CCc4ccccn4)c3C[C@H]2CN1C(=O)c1ccccc1 1.17, CC(=O)N1Cc2ccccc2C[C@@]2(N=C(c3ccc(OCCCO)cc3)O[C@H]2c2ccccc2)C1=O -2.24, CC(C)NC(=O)[C@@]1(c2ccc([N+](=O)[O-])cc2)CC(=O)N(C(C)C)[C@@H]1c1ccc(CO)cc1 0.347, CC(C)C(O)C1C=CC2C(=O)N(C)C(=O)C2N1N1CCCCC1 (stereo not drawn) 0.717, CCCC[C@@H]1C[C@H]1[C@@H](NC(=O)c1ccccc1)c1ccccc1 1.21, CCN(CC)c1ccc(N2CC=CC34O[C@@H]5/C=C\CCCOC(=O)C5[C@H]3C(=O)N(CCCO)[C@@H]4C2=O)cc1 (stereo partly drawn) 0.993, COc1ccc(C(O)C2C=CC3C(=O)N(c4ccccc4)C(=O)C3N2Nc2ccccc2)c2ccccc12 (stereo not drawn) -5.12, O=[N+]([O-])c1ccc(C[n+]2ccc(CCCO)cc2)o1 -7.77, C[N+](C)(C)CCCCNC(=O)[C@H]1C[C@H]2C(=O)N3CCC[C@H]3C(=O)N2[C@H]1c1ccc(O)cc1 1.06, COCCOC(=O)N1C(=O)[C@@]2(c3ccccc31)[C@H](C(=O)N1CCCCCCC1)[C@H]1C(=O)O[C@H](c3ccccc3)[C@H](c3ccccc3)N1[C@@H]2c1ccccc1OCCO 0.406, C=CCC(OC(C)=O)[C@@H]1[C@@H](N(Cc2ccc(-c3ccccc3)cc2)C(=O)c2ccc(C)cc2)c2cc(OCCCO)ccc2N1C(=O)Cc1ccc(OC)cc1 (stereo partly drawn) -0.397, COC(=O)[C@@]1(Cc2ccc(OC)cc2)[C@H]2c3cc(C(=O)N4CCCC4)n(C[C@H](O)CO)c3C[C@H]2CN1C(=O)c1ccccc1 1.92, O=C1O[C@H](c2ccccc2)[C@H](c2ccccc2)N2[C@H]1[C@@H](C(=O)NC[C@H](O)c1ccccc1)[C@]1(C(=O)Nc3ccc(C#CC4=CCCCC4)cc31)[C@H]2c1ccc(O)cc1 -0.48, COc1ccc([Si](C)(C)[C@@H]2[C@@H](CCO)O[C@]3(C(=O)N(Cc4ccccc4)c4ccc(N(C=O)c5ccccc5)cc43)[C@H]2C)cc1 1.59, COc1cc(NN2C(C(O)c3ccccc3)C=CC3C(=O)N(c4ccccc4)C(=O)C32)cc(OC)c1OC (stereo not drawn) 0.887, CN(C)CCCCNC(=O)[C@@H]1C[C@@H]2C(=O)N[C@@H](CCCCN)C(=O)N2[C@@H]1c1cccc(OCCO)c1 -0.191, COc1c(C)cc(-c2cc3c(c(-c4ccccc4)n2)[Si](C(C)C)(C(C)C)O[C@H]3c2ccccc2)cc1C -0.0888, [N-]=[N+]=NCc1ccccc1C[C@]1(C(=O)NCc2ccccc2)COC(c2ccc(OCCCO)cc2)=N1 1.55, C=CCOC(=O)[C@@H]1[C@H]2C(=O)O[C@H](c3ccccc3)[C@H](c3ccccc3)N2[C@H](c2ccc(OCCOC(=O)[C@H]3C[C@H]4C(=O)N[C@@H](CCCC[N+](C)(C)C)C(=O)N4[C@H]3c3cccc(OCCO)c3)cc2)[C@@]12C(=O)Nc1ccc(I)cc12 1.68, O=C1OCC=C[C@H]2OC34C=CCN(c5ccc(Cl)cc5)C(=O)[C@H]3N(CCCO)C(=O)[C@@H]4[C@@H]12 (stereo partly drawn) -0.857, O=c1cccc(-c2ccccc2)o1 -5.07, C=C(COC)C(=O)CC[C@H](OC(=O)c1cccnc1)c1ccccc1OCCO -0.332, CCCCCN1CC=CC23O[C@@H]4C=CCCOC(=O)C4[C@H]2C(=O)N(CCCO)[C@@H]3C1=O (stereo partly drawn) -0.613, CCN(CC)c1ccc(N2CC=CC34O[C@@H]5C=CCOC(=O)[C@@H]5[C@H]3C(=O)N(CCCCCO)[C@@H]4C2=O)cc1 (stereo partly drawn) 0.0663, C#C[C@H]1Oc2ccccc2S(=O)(=O)N2CCC[C@@H]12 -0.454, O=C1OCCC/C=C\[C@H]2OC34C=CCN(CCN5CCOCC5)C(=O)[C@H]3N(CCO)C(=O)[C@@H]4C12 (stereo partly drawn) 0.0436, CC(=O)n1cc(C(O)C2C=CC3C(=O)N(c4ccccc4)C(=O)C3N2Nc2ccc(C#N)cc2)c2ccccc21 (stereo not drawn) -2.71

z-score, active:
O=C1C2C=CC(C(O)c3ccc(B(O)O)cc3)N(Nc3ccc([N+](=O)[O-])cc3)C2C(=O)N1c1ccccc1 (stereo not drawn) -17.3
